From the supplement of paper PMC13380429
A number with no mark means an inactive call.

Tested on: Vero E6 infected with SARS-CoV-2
Assay: inhibition of SARS-CoV-2 cytopathic effect; higher = more antiviral protection, active = above 15
Conditions: 48 h

Row | Structure (SMILES) | inhibition of SARS-CoV-2 cytopathic effect (1 nM) [%] | inhibition of SARS-CoV-2 cytopathic effect (8.33 nM) [%] | inhibition of SARS-CoV-2 cytopathic effect (100 nM) [%] | inhibition of SARS-CoV-2 cytopathic effect (833.33 nM) [%] | inhibition of SARS-CoV-2 cytopathic effect (10000 nM)
1 | CCN(CC)CCCC(C)Nc1ccnc2cc(Cl)ccc12 (stereo not given) [chloroquine] | -1.07 | -2.02 | 0.51 | -0.4 | -1.51%
2 | CO/N=C(\C(=O)N[C@@H]1C(=O)N2C(C(=O)O)=CCS[C@H]12)c1csc(N)n1 [ceftizoxim] | -1.24 | -13.2 | -0.8 | 0.85 | 0.82%
3 | COc1ccc(CCN(C)CCCC(C#N)(c2cc(OC)c(OC)c(OC)c2)C(C)C)cc1OC (stereo not given) [gallopamil] | -0.29 | 0.76 | -0.41 | 0.33 | -2.43%
4 | OC(c1ccc(-c2ccc(CN3CCN(Cc4ccncc4)CC3)cc2)c(F)c1)(C(F)(F)F)C(F)(F)F | -1.89 | 0.74 | -2.07 | -1.4 | -1.46%
5 | COc1ccccc1OCC(O)CO (stereo not given) [guaifenesin] | 1.29 | 1.07 | 0 | 0.99 | 0.94%
6 | COc1cc(F)c(C(C)C)cc1-c1ccc(C(F)(F)F)cc1CN1C(=O)O[C@H](c2cc(C(F)(F)F)cc(C(F)(F)F)c2)[C@@H]1C [anacetrapib] | 0.72 | 0.48 | -1.02 | -2.52 | 2.39%
7 | Cc1c(O)c(=O)n(-c2ccccc2)n1C [4-hydroxy-phenazone] | -1.11 | 0.39 | 4.58 | -1.8 | -2.04%
8 | COc1c(-c2ccc3cc(NS(C)(=O)=O)ccc3c2)cc(-n2ccc(=O)[nH]c2=O)cc1C(C)(C)C [dasabuvir] | 1.02 | -0.41 | 0.27 | 1.41 | 2.61%
9 | CCCCC#Cc1nc(NC)c2ncn([C@@H]3O[C@H](CO)[C@@H](O)[C@H]3O)c2n1 | -0.9 | -1.35 | 0.37 | -1.59 | -0.62%
10 | N=C(N)NN=C1C=CC(=NNC(N)=S)C=C1 [ambazone] | 1.75 | 1.52 | 1.46 | 1.18 | -0.05%
11 | CC(C)OC(=O)CNC(=O)[C@H](CS)NC(=O)CC[C@H](N)C(=O)O [glutathione-monoisopropyl-ester] | -0.48 | 2.43 | -0.65 | 0.55 | 2.32%
12 | CC(Cc1ccc(O)cc1)NCC(O)c1cc(O)cc(O)c1 (stereo not given) [fenoterol] | 2.01 | 0.82 | 2.19 | 2.52 | 0.86%
13 | COc1ccc2c(O[C@@H]3C[C@H]4C(=O)N[C@]5(C(=O)NS(=O)(=O)C6CC6)C[C@H]5/C=C\CCCCN(C)C(=O)[C@@H]4C3)cc(-c3nc(C(C)C)cs3)nc2c1C [simeprevir] | -0.41 | 3.7 | 2.68 | -2.31 | 2.37%
14 | CN(C)CCNc1nc2cc(O)ccc2c2c1C(=O)c1ccccc1-2 | 0.16 | 1.19 | -1.3 | -7.91 | -23.6%
15 | Cc1cccc(C)c1OCC(=O)N[C@@H](Cc1ccccc1)[C@@H](O)C[C@H](Cc1ccccc1)NC(=O)[C@H](C(C)C)N1CCCNC1=O [lopinavir] | 1.3 | 1 | 1.43 | 0.57 | 12.6%
16 | C/C(=C\C(=O)Nc1ccccc1C(=O)O)c1ccc2ccccc2c1 | 3.55 | 3.85 | 1.03 | 1.37 | -2.89%
17 | CC(=O)NC1CCSC1=O (stereo not given) [citiolone] | 3.06 | -0.41 | -6.39 | -4.01 | 2.58%
18 | CN1C(CCl)Nc2cc(Cl)c(S(N)(=O)=O)cc2S1(=O)=O (stereo not given) [methyclothiazide] | -0.11 | 0.15 | 1.53 | 1 | 2.28%
19 | COc1cccc(C2(O)CCCCC2CN(C)C)c1 (stereo not given) | 3.29 | 6.35 | 2.41 | -2.01 | -5.31%
20 | CCN(CC)CCOC(=O)C(c1ccccc1)c1ccccc1 [adiphenine] | -1.11 | -0.19 | 2.09 | 1.64 | -0.25%

Row | Structure (SMILES) | inhibition of SARS-CoV-2 cytopathic effect (1 nM) [%] | inhibition of SARS-CoV-2 cytopathic effect (8.33 nM) [%] | inhibition of SARS-CoV-2 cytopathic effect (100 nM) [%] | inhibition of SARS-CoV-2 cytopathic effect (833.33 nM) [%] | inhibition of SARS-CoV-2 cytopathic effect (10000 nM)
21 | Oc1ccc(/C=C/c2cc(O)cc(O)c2)cc1 [resveratrol] | 1.06 | 0.64 | -2.17 | -0.25 | 3.82%
22 | COc1cc(Oc2ccnc3cc(OC)c(OC)cc23)ccc1NC(=O)NC(C)c1nccs1 (stereo not given) | -1.6 | 0.95 | 1.7 | 0.48 | -1.8%
23 | O=C1c2ccccc2C(=O)c2ccccc21 [anthraquinone] | -2.37 | -0.48 | -1.17 | 1.54 | 0.18%
24 | CCOC(=O)[C@H](Cc1ccccc1)NC(=O)c1cc(Cl)c(OCCN2CCN(C)CC2)c(Cl)c1O | -1.93 | 1.91 | 0.81 | -1.07 | 2.79%
25 | CN(C)[C@@H]1C(O)=C(C(N)=O)C(=O)[C@@]2(O)C(O)=C3C(=O)c4c(O)cccc4[C@@](C)(O)[C@H]3[C@H](O)[C@@H]12 [oxytetracycline] | -0.32 | -3.1 | -1.01 | -0.96 | -0.98%
26 | CC(C)COC(=O)c1ccc(N)cc1 [isobutamben] | -0.32 | -0.5 | -1.06 | -2.97 | 1.5%
27 | O=C(Nc1ccccc1C(=O)Nc1ccc(CCO)cc1)c1ccc([N+](=O)[O-])cc1 | -0.75 | 0.23 | -1.82 | -1.34 | -1.2%
28 | COc1ccc2c(c1OC)C(=O)O[C@@H]2[C@H]1c2cc3c(cc2CCN1C)OCO3 [hydrastine-(1R,9S)] | 2.12 | 0.73 | 1.14 | 1.33 | -0.76%
29 | CCC[C@H](Nc1nc(-c2ccc(NC(=O)NCC)c(OC)c2)ncc1C)c1cccnc1 | 0.07 | -1.4 | -1.33 | -0.69 | -2.7%
30 | COc1cc2c(Nc3ccc(Cl)c(Cl)c3F)ncnc2cc1OC[C@@H]1C[C@@H]2CN(C)C[C@@H]2C1 | -2.06 | -2.66 | -5.42 | -14.7 | -22.4%
31 | CCCn1c(=O)c2[nH]c(C3CCCC3)nc2n(CCC)c1=O | 2.33 | 2.47 | 1.58 | -1.44 | 1.86%
32 | CCc1ccccc1OC[C@@H](O)CN[C@H]1CCCc2ccccc21 | -1.78 | -0.44 | -3.44 | -0.6 | -4.25%
33 | CC1(C)CC[C@]2(C(=O)O)CC[C@]3(C)C(=CC[C@@H]4[C@@]5(C)CC[C@H](O)C(C)(C)[C@@H]5CC[C@]43C)[C@@H]2C1 [oleanolic-acid] | -0.65 | -0.09 | 0.47 | -0.94 | -0.53%
34 | C#C[C@]1(O)CC[C@H]2[C@@H]3CCC4=Cc5oncc5C[C@]4(C)[C@H]3CC[C@@]21C [danazol] | 2.48 | -0.9 | 1.74 | 3.55 | 6.39%
35 | CN(C)CCOc1ccc(/C(=C(/CCCl)c2ccccc2)c2ccccc2)cc1 [toremifene] | 1.37 | 1.85 | 1.34 | 2.22 | 23.7% (active)
36 | FC(F)(F)c1cc(CO[C@H]2CCCN[C@H]2c2ccccc2)cc(C(F)(F)F)c1 | 0.32 | -2.69 | -5.07 | -6.64 | 18.1% (active)
37 | CCN1CCC(n2cc(CNc3cc(Cl)c4ncc(C#N)c(Nc5ccc(F)c(Cl)c5)c4c3)nn2)CC1 [cot-inhibitor-2] | 0.26 | -1.48 | 0.28 | -0.75 | 14%
38 | COc1ccc2[nH]c(-c3ccccc3)c(CCNC(C)=O)c2c1 [2-phenylmelatonin] | 0.42 | -1.88 | 0.56 | -2.59 | -0.4%
39 | Cn1cnc2c(NCc3ccccc3)nc(NCCO)nc21 [olomoucine] | 1.4 | 1.88 | 1.77 | -0.46 | -0.63%
